In PubChem BioAssay (EPA / NIEHS):
“And” between values parts separate entries of the source, which are not always exact repeats. Identical values can stand only once. Inconclusive results are not listed. The source made the active and inactive calls. How the source made its calls, unless noted: active means hit-call score of the fitted dose curve at least 0.9, where 1 is the maximum; inactive means score below 0.9.

Tests used:
[1] = read-out: Monokine induced gamma interferon (MIG), CXCL9 (gene 4283); assay: BSK_SAg_MIG: BioMAP Diversity Plus: SAg Assay for Monokine induced gamma interferon (MIG) Biomarker Activity (AID 2283092); conditions: primary human HUVEC with PBMC; actives raise or lower the signal
How it was run: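 HUVEC plus human PBMC co-culture, chemicals dosed and MIG (CXCL9) quantified by ELISA at 24 h. Bidirectional curve fitting against DMSO as negative control and baseline, so both gain and loss of signal count as activity.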

[2] = BSK_SAg_PBMCCytotoxicity: PBMC Cytotoxicity Assessment in the BioMAP Diversity Plus: SAg Assay (AID 2283093); conditions: primary human HUVEC with PBMC;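 further: PBMC viability measured as Alamar Blue reduction fluorescence at 546/580 nm; fitted both ways against DMSO so a hit may be loss or gain of signal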;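 on AC50: PBMC superantigen activated with SEB plus TSST-1 one hour after compound addition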
How it was run: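 Alamar Blue reduction (6 h, 546/580 nm) reports PBMC cytotoxicity after 90 h superantigen activation (SEB, TSST-1; 20 ng/mL final each) with 1 h compound pre-treatment. Gain or loss of signal fitted versus DMSO.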

[3] = read-out: Interleukin-8 (IL8), CXCL8 (gene 3576); assay: BSK_SAg_IL8: BioMAP Diversity Plus: SAg Assay for Interleukin-8 (IL8) Biomarker Activity (AID 2283094); conditions: primary human HUVEC with PBMC; actives raise or lower the signal
How it was run: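 HUVEC/PBMC co-culture, 24 h post-dose; IL-8 by ELISA. Gain or loss of signal fitted bidirectionally vs DMSO baseline.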

[4] = BSK_SAg_Proliferation: Cell Proliferation Assessment in the BioMAP Diversity Plus: SAg Assay (AID 2283095); conditions: primary human HUVEC with PBMC;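 further: relative cell number as total protein by SRB absorbance in sub-confluent culture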
How it was run: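 HUVEC/PBMC co-culture, 96-well. TCA-fixed (10%), 0.1% SRB stain, A560 at 96 h. Protein content used as viability readout; bidirectional fitting vs DMSO control.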

[5] = BSK_SAg_SRB: Viability Assessment in the BioMAP Diversity Plus: SAg Assay (AID 2283096); conditions: primary human HUVEC with PBMC;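 further: cells read one day after compound addition; hits may be either gain or loss of signal compared with DMSO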
How it was run: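 This overt-cytotoxicity endpoint quantifies protein in human endothelial/PBMC co-cultures at 24 h using SRB absorbance (560 nm) after trichloroacetic acid fixation. Values reflect signal change from the DMSO negative control, fitted bidirectionally.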

[6] = target: human CYP2D6, CYP2D6 (gene 1565) (UniProt P10635); assay: NVS_ADME_hCYP2D6: NovaScreen (NVS) CYP450-related Enzyme Activity (ADME) Assay for human CYP2D6 (AID 2283107; active means hit-call score of the fitted dose curve at least 0.9, where 1 is the maximum)
How it was run: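 Fluorescence intensity read 1 h post-dosing; insect-cell-expressed recombinant protein with fluorogenic substrate, no cells. Activity is scored as signal loss relative to acetonitrile baseline, first at a single 10 uM concentration in duplicate, then as concentration series for confirmed actives.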

[7] = target: Cytochrome P450 2C19 (Homo sapiens) (UniProt P33261); assay: NVS_ADME_hCYP2C19: NovaScreen (NVS) CYP450-related Enzyme Activity (ADME) Assay for human CYP2C19 (AID 2283113; active means hit-call score of the fitted dose curve at least 0.9, where 1 is the maximum;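 further: potency for inhibition seen as loss of fluorescent signal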)
How it was run: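 Recombinant insect-cell-expressed enzyme, fluorescent substrate, 1 h after chemical addition, fluorescence intensity. Baseline = acetonitrile vehicle; activity scored as signal loss. Primary HTS single concentration 10 uM, duplicate; actives retested in concentration series.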

[8] = target: human Beta-secretase (BACE), BACE1 (gene 23621) (UniProt P56817); assay: NVS_ENZ_hBACE: NovaScreen (NVS) Enzymatic Assay for human Beta-secretase (BACE) (AID 2283140; active means hit-call score of the fitted dose curve at least 0.9, where 1 is the maximum;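 further: hits are inhibitors that reduce fluorescent substrate signal versus DMSO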)
How it was run: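 SF9-expressed enzyme, cell-free; fluorescent substrate readout after 1 h. Screened at 25 uM single concentration, duplicate; hits retested in concentration series. Activity relative to DMSO baseline, loss-of-signal.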

[9] = target: human Dual Specificity Protein Phosphatase 3 (DUSP3), DUSP3 (gene 1845) (UniProt P51452); assay: NVS_ENZ_hDUSP3: NovaScreen (NVS) Enzymatic Assay for human Dual Specificity Protein Phosphatase 3 (DUSP3) (AID 2283152; active means hit-call score of the fitted dose curve at least 0.9, where 1 is the maximum;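 further: phosphatase activity of recombinant human DUSP3 on a fluorogenic substrate without cells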)
How it was run: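 Cell-free fluorescence-intensity enzyme activity assay with recombinant protein and substrate; loss of signal fitted relative to DMSO baseline. Primary screen in duplicate at 25 uM, actives then run in concentration series; measured 0 h after dosing.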

[10] = target: human Ephrin type-A Receptor 1 (EphA1), EPHA1 (gene 2041) (UniProt P21709); assay: NVS_ENZ_hEphA1: NovaScreen (NVS) Enzymatic Assay for human Ephrin type-A Receptor 1 (EphA1) (AID 2283158; active means hit-call score of the fitted dose curve at least 0.9, where 1 is the maximum;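 further: activity is signal loss versus DMSO meaning EphA1 kinase inhibition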)
How it was run: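 Recombinant kinase, fluorescent substrate, mobility-shift separation, fluorescence read at 1 h. Single-point duplicates at 25 uM; hits (e.g., ≥30% inhibition) run singleton concentration-response, max 50 uM. DMSO = negative control/baseline.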

[11] = target: human Matrix Metalloproteinase-9 (MMP9), MMP9 (gene 4318) (UniProt P14780); assay: NVS_ENZ_hMMP9: NovaScreen (NVS) Enzymatic Assay for human Matrix Metalloproteinase-9 (MMP9) (AID 2283190; active means hit-call score of the fitted dose curve at least 0.9, where 1 is the maximum;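 further: cell-free recombinant MMP9 protease activity read by fluorescent substrate signal; active means inhibition seen as loss of fluorescence signal versus DMSO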)
How it was run: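 Cell-free recombinant MMP9 enzyme activity measured by fluorescence intensity 1 h after dosing. Primary screen in duplicate at 25 uM, actives followed in concentration series; loss of signal relative to DMSO.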

[12] = target: human Phosphoinositide 3-kinase alpha (PI3Ka), PIK3CA (gene 5290) (UniProt P42336); assay: NVS_ENZ_hPI3Ka: NovaScreen (NVS) Enzymatic Assay for human Phosphoinositide 3-kinase alpha (PI3Ka) (AID 2283196; active means hit-call score of the fitted dose curve at least 0.9, where 1 is the maximum)
How it was run: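 Recombinant human PI3Kα with fluorescent substrate, 1 h, product separated by electrophoretic mobility shift; 25 uM duplicate screen, hits (e.g., 30% inhibition) retested singly up to 50 uM; loss of signal vs DMSO.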

[13] = target: human Vascular Endothelial Growth Factor Receptor 1 (VEGFR1), FLT1 (gene 2321) (UniProt P17948); assay: NVS_ENZ_hVEGFR1: NovaScreen (NVS) Enzymatic Assay for human Vascular Endothelial Growth Factor Receptor 1 (VEGFR1) (AID 2283226; active means hit-call score of the fitted dose curve at least 0.9, where 1 is the maximum)
How it was run: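 Kinase activity of recombinant human VEGFR1 was read by fluorescence after electrophoretic separation of product from substrate, 1 h post-dosing; initial duplicate single-point testing at 25 uM, followed by concentration-series follow-up, with DMSO as baseline.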

[14] = target: human Adenosine A2a Receptor (AdoRA2a), ADORA2A (gene 135) (UniProt P29274); assay: NVS_GPCR_hAdoRA2a: NovaScreen (NVS) G Protein-Coupled Receptor Assay for human Adenosine A2a Receptor (AdoRA2a) (AID 2283256; active means hit-call score of the fitted dose curve at least 0.9, where 1 is the maximum)
How it was run: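 HEK293-derived receptor preparation, radioligand displacement, 1.5 h, filtration + scintillation read. Loss of bound signal scored vs DMSO. Single-point 25 uM in duplicate first, then concentration-response for actives.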

[15] = target: Cytochrome P450 3A4 (Homo sapiens) (UniProt P08684); assay: NVS_ADME_hCYP3A4: NovaScreen (NVS) CYP450-related Enzyme Activity (ADME) Assay for human CYP3A4 (AID 2283110; active means hit-call score of the fitted dose curve at least 0.9, where 1 is the maximum)
How it was run: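 Activity is derived from decreased fluorescence intensity relative to acetonitrile, measured 0.33 hour after dosing insect-cell-expressed CYP3A4 in a cell-free format. Screening used 10 uM in duplicate before concentration-response follow-up.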

[16] = target: human Phosphodiesterase 10 (PDE10), PDE10A (gene 10846) (UniProt Q9Y233); assay: NVS_ENZ_hPDE10: NovaScreen (NVS) Enzymatic Assay for human Phosphodiesterase 10 (PDE10) (AID 2283195; active means hit-call score of the fitted dose curve at least 0.9, where 1 is the maximum)
How it was run: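 Readout is fluorescence intensity following electrophoretic mobility-shift separation, 1 h after dosing of isolated PDE10A protein. Hits meeting a preset threshold at 25 uM went to concentration series (max 50 uM), analysed relative to DMSO.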

[17] = target: guinea pig Leukotriene D4 Receptor (LTD4), CYSLTR1 (gene 100135514) (UniProt Q2NNR5); assay: NVS_GPCR_gLTD4: NovaScreen (NVS) G Protein-Coupled Receptor Assay for guinea pig Leukotriene D4 Receptor (LTD4) (AID 2283248; active means hit-call score of the fitted dose curve at least 0.9, where 1 is the maximum)
How it was run: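 Guinea pig lung membrane preparation; bound radioligand measured by filter scintillation after 1 h, loss of signal versus DMSO marking displacement. Compounds tested at 25 uM in duplicate, hits retested to max 50 uM.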

[18] = target: human Adenosine A1 Receptor (AdoRA1), ADORA1 (gene 134) (UniProt P30542); assay: NVS_GPCR_hAdoRA1: NovaScreen (NVS) G Protein-Coupled Receptor Assay for human Adenosine A1 Receptor (AdoRA1) (AID 2283254; active means hit-call score of the fitted dose curve at least 0.9, where 1 is the maximum)
How it was run: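 Radioligand binding was run on human cortical membranes, cell-free, with filter-based scintillation counting 1 h after dosing. The primary screen was duplicate at 25 uM, followed by concentration series. Signal loss versus DMSO was fitted positive-direction.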

Measured: AC50

Chain of human Phosphodiesterase 10 (PDE10), PDE10A (gene 10846) (Q9Y233 whole entry, looked up): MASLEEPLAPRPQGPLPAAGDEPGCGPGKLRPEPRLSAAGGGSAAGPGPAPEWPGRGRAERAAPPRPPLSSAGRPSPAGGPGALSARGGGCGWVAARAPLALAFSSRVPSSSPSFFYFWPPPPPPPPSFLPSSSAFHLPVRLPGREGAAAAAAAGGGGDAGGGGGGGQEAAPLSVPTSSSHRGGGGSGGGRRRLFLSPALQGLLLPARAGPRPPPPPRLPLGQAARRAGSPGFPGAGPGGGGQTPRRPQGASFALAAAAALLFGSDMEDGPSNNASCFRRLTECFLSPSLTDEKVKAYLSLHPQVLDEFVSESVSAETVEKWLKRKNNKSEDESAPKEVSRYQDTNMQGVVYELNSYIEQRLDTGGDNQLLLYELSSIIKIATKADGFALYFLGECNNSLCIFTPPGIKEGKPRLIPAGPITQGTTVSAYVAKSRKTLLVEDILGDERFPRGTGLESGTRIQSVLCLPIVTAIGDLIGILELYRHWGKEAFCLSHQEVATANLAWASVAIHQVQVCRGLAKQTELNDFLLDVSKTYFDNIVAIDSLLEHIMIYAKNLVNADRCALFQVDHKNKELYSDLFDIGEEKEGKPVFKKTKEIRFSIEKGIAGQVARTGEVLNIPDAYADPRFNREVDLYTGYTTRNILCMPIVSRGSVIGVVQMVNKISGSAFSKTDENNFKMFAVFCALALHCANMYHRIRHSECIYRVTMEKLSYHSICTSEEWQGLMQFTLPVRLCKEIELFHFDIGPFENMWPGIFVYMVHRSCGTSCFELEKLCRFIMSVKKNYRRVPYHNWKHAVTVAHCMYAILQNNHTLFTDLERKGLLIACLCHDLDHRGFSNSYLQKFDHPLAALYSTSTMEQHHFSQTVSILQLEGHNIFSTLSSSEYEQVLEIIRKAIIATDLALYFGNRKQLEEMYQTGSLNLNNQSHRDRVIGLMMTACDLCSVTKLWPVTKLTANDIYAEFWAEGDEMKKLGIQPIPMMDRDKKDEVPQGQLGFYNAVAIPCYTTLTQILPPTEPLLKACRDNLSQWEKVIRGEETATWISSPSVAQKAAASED
Chain of human Matrix Metalloproteinase-9 (MMP9), MMP9 (gene 4318) (P14780 whole entry, looked up): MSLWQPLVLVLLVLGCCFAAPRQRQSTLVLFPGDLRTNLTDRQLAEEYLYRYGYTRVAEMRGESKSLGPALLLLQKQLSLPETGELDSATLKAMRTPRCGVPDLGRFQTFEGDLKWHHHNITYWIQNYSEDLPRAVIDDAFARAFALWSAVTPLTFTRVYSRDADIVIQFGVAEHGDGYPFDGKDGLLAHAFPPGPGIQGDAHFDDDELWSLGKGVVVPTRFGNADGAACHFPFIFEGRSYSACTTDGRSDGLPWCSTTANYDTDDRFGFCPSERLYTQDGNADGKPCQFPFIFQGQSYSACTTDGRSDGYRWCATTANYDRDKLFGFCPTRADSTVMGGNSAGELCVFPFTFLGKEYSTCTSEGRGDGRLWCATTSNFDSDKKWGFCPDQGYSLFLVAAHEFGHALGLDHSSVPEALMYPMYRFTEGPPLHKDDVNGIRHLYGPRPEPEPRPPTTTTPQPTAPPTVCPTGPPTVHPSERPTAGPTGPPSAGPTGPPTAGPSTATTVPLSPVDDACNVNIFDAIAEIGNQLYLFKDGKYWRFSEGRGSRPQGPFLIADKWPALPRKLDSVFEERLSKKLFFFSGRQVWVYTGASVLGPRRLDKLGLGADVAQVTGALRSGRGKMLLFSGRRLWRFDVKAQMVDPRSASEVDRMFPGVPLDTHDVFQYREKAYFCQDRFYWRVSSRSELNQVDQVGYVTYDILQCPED
Chain of Cytochrome P450 3A4 (Homo sapiens) (P08684 whole entry, looked up): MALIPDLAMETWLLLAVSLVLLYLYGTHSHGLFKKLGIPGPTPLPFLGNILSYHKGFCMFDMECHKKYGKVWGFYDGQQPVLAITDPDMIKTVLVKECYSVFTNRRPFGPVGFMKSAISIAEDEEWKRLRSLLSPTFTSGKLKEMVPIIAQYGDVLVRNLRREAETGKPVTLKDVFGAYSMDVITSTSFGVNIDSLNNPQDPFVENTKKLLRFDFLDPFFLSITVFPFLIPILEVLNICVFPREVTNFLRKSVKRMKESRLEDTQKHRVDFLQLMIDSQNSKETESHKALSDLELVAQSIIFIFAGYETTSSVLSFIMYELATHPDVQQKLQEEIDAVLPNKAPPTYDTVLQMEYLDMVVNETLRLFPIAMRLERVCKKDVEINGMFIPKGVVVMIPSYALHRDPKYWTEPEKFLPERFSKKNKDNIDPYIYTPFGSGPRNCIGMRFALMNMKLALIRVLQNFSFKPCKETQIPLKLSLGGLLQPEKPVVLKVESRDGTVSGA
Chain of human Ephrin type-A Receptor 1 (EphA1), EPHA1 (gene 2041) (P21709 whole entry, looked up): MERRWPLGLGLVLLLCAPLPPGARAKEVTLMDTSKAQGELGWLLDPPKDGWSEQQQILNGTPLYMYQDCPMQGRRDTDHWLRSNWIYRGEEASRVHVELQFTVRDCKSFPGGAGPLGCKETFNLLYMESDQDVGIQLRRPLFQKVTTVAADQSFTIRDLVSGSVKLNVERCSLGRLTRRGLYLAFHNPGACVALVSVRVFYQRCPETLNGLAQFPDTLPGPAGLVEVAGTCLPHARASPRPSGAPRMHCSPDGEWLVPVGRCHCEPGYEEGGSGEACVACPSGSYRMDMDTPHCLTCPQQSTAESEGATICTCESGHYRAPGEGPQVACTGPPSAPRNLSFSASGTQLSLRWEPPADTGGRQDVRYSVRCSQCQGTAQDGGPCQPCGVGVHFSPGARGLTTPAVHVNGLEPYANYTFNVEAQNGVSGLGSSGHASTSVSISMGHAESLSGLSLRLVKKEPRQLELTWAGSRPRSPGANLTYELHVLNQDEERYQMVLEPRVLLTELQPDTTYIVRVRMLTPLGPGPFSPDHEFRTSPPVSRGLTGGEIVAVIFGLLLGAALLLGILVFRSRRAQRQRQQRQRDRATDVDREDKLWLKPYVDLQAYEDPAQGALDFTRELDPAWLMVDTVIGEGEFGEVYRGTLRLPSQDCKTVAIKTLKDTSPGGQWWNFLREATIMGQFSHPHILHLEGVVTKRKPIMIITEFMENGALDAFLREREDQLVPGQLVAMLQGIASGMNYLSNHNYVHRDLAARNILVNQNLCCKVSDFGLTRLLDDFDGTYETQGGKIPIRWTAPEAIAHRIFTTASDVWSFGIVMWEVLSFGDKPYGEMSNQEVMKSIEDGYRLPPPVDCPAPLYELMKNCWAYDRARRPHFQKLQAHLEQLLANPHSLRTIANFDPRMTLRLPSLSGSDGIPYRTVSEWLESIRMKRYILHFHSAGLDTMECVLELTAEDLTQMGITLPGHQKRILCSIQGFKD
Chain of human Beta-secretase (BACE), BACE1 (gene 23621) (P56817 whole entry, looked up): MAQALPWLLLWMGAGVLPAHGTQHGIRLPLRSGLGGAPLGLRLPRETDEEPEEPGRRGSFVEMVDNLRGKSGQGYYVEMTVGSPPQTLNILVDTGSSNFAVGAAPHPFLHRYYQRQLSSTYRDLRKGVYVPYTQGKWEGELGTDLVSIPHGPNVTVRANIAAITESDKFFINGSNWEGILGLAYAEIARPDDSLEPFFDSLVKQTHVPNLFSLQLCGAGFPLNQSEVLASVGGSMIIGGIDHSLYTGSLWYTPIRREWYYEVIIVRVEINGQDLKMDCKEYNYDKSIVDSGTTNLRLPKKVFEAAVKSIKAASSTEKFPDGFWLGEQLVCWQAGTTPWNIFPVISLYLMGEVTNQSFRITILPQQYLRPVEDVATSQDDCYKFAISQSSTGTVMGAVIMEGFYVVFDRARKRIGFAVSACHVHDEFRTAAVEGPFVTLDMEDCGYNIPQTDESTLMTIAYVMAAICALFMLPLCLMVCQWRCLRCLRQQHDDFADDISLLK
Chain of human CYP2D6, CYP2D6 (gene 1565) (P10635 whole entry, looked up): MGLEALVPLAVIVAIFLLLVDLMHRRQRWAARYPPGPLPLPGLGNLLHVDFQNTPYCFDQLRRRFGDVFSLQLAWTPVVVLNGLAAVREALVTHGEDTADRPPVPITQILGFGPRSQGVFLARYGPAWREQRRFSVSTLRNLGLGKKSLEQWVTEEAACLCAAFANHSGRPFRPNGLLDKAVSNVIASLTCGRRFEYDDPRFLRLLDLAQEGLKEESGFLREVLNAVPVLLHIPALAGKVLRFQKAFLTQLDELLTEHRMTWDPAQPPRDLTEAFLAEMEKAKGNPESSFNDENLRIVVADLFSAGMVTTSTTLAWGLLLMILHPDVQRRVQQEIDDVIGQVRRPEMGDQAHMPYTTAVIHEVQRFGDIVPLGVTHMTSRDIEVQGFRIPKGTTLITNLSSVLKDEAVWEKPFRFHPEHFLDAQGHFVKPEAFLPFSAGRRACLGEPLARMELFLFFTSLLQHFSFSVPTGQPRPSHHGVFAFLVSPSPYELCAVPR
Chain of human Dual Specificity Protein Phosphatase 3 (DUSP3), DUSP3 (gene 1845) (P51452 whole entry, looked up): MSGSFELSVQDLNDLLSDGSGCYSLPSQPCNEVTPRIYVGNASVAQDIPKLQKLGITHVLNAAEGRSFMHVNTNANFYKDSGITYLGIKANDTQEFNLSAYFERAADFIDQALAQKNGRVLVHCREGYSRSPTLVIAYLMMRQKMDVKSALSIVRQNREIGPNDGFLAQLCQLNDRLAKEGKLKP
Chain of human Adenosine A1 Receptor (AdoRA1), ADORA1 (gene 134) (P30542 whole entry, looked up): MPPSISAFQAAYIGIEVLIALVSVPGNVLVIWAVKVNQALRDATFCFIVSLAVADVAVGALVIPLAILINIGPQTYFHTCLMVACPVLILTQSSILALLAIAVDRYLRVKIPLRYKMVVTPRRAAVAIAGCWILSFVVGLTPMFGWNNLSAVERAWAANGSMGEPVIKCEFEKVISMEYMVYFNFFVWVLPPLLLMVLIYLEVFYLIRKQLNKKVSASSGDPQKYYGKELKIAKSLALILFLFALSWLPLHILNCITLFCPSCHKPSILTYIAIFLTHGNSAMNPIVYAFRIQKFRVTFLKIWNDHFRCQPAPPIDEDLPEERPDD

CCCCCCCCCCCCCCCC[N+](C)(C)Cc1ccccc1
inactive: [10] | [11] | [12] | [13]
active: [1] 2.96 µM | [2] 1.17 µM | [3] 10 µM | [4] 0.456 µM | [5] 5.21 µM | [6] 0.401 µM | [7] 5 µM | [8] 6.34 µM | [9] 4.22 µM | [14] 16.4 µM

O=C(O)C(F)(F)C(F)(F)F
inactive: [1] | [2] | [3] | [4] | [5]

CCCCCCCOC(=O)c1ccccc1C(=O)OCCCCCCC
active: [2] 3.28 µM
inactive: [1] | [3] | [4] | [5]

O=C(O)C(F)(OC(F)(F)C(F)(OC(F)(F)C(F)(OC(F)(F)C(F)(F)C(F)(F)F)C(F)(F)F)C(F)(F)F)C(F)(F)F (centres undefined)
inactive: [1] | [2] | [3] | [4] | [5]

OCCCC(F)(F)C(F)(F)C(F)(F)F
inactive: [1] | [2] | [3] | [4] | [5]

CS(C)(=O)=O
inactive: [1] | [2] | [3] | [4] | [5]

CC(=O)Nc1ccc(N=Nc2cc(C)ccc2O)cc1
active: [4] 11 µM | [6] 2.96 µM | [15] 5 µM | [7] 0.00307 µM
inactive: [1] | [2] | [3] | [5] | [16]

O[Si](c1ccccc1)(c1ccccc1)c1ccccc1
active: [1] 31.1 µM | [2] 30.5 µM | [3] 20 µM | [4] 32.6 µM | [5] 26.8 µM

CO[Si](OC)(c1ccccc1)c1ccccc1
active: [2] 33.8 µM | [4] 20 µM
inactive: [1] | [3] | [5] | [16]

CCCCNc1ccccc1
inactive: [1] | [2] | [3] | [4] | [5] | [17]
active: [11] 4.99 µM

CCCCCC=O
active: [11] 1.86 µM

C=CC(=O)OCC(F)(F)C(F)(F)C(F)(F)C(F)(F)COC(=O)C=C
active: [1] 20.6 µM and 20.9 µM | [2] 28.9 µM and 30 µM | [3] 16.8 µM and 25 µM | [4] 8.2 µM and 8.47 µM | [5] 44.6 µM and 46.9 µM

CCN(CC)c1ccc2c(C)cc(=O)oc2c1
active: [8] 36.4 µM
inactive: [1] | [2] | [3] | [4] | [5] | [15] | [10] | [16] | [18]

C=C(C)C(=O)OCC(F)(F)C(F)(F)C(F)(F)F
inactive: [1] | [2] | [3] | [4] | [5]

CC(C)=CCCC(C)CCOC(=O)C(C)C (centres undefined)
inactive: [16]

O=C(O)C(F)(F)C(F)(F)C(F)(F)C(F)(F)F
inactive: [1] | [2] | [3] | [4] | [5]

O=C(O)C(F)(F)C(F)(F)C(F)(F)F
inactive: [1] | [2] | [3] | [4] | [5]

C#C[C@]1(O)CC[C@H]2[C@@H]3CCc4cc(OC)ccc4[C@H]3CC[C@@]21C
inactive: [1] | [3] | [5]
active: [2] 33.4 µM | [4] 30.4 µM | [7] 6.84 µM
